This is a sample that favours compounds with a hit; in the whole collection about 19% have one here.
HT1080NT lethal – qHTS for induction of synthetic lethality in tumor cells producing 2HG: qHTS for the HT-1080-NT fibrosarcoma cell line | Potency, µM (highest dose often 46.1 µM), for the others: top-dose activity, negative = less viability, actives largely listed as cytotoxic | HT-1080-NT fibrosarcoma viability, CellTiter-Glo ATP luminescence, 48 h | 360,000 tested, 1.6% active | AID 686970, 2013;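 also: NT is the 2HG producing partner of a matched IDH1 knockdown line; potency is read from the fitted curve at half-maximal effect; 0% = DMSO-treated cells and -100% = media-only wells without cells; nearly all actives have a fitted effect of over 55% in size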
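HT-1080-NT; 750 cells/well; 5% FBS RPMI; 48 h compound, 37 degrees C; CellTiter-Glo luminescence; curve fitting and curve-class assignment.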
DT40 TDP1 no CPT – qHTS for Inhibitors of human tyrosyl-DNA phosphodiesterase 1 (TDP1): qHTS in cells in absence of CPT. DT40 Tdp1-/- hTDP1 cells, no CPT, ATP luminescence, 48 h. Potency, µM (series often up to 46.2 µM), inactives show at the top dose activity change, negative = growth inhibition, usual class: inhibitors. 420,000 tested, 15% active. AID 686978, 2013; also: potency is read from the fitted curve at half-maximal effect; nearly all actives have a fitted effect of over 55% in size
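Seeded 400 DT40-hTDP1 cells/well (vehicle DMSO, no 20 nM CPT); pinned compounds; ≥48 hr at 37 °C; CellTiter-Glo luminescence as viability measure.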
ELG1 DNA repair – qHTS screen for small molecules that inhibit ELG1-dependent DNA repair in human embryonic kidney (HEK293T) cells expressing luciferase-tagged ELG1 | Potency, µM (highest dose often 46.1 µM), inactives show top-dose activity change, negative = inhibition, hits mostly inhibitors | AID 504467, 2011 | 330,000 tested, 2.3% active | HEK293T ELG1-luciferase reporter, luminescence, 16 h; DNA damage induced by 5-fluorouridine; also: potency is read from the fitted curve at half-maximal effect; nearly all actives have a fitted effect of over 55% in size
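Reporter activity after DNA damage by 5-fluorouridine is monitored. Compound-treated cells incubate 16 hr at 37 °C, then ONE-Glo is added for 30 min before luminescence reading.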
TDP1 cell CPT – qHTS for Inhibitors of human tyrosyl-DNA phosphodiesterase 1 (TDP1): qHTS in cells in presence of CPT; AID 686979, 2013; chicken DT40 Tdp1-/-;hTDP1 cells + 20 nM CPT, ATP luminescence, 48 h; 420,000 tested, 12% active; Potency, µM (top dose mostly 46.2 µM), for the others: top-dose activity change, negative = growth inhibition, usual class: inhibitors; also: potency is read from the fitted curve at half-maximal effect; nearly all actives have a fitted effect of over 55% in size
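Chicken DT40 Tdp1-/- cells stably complemented with human TDP1 were seeded at 400 cells/well in medium containing 20 nM camptothecin, exposed to pin-transferred compounds, and grown at 37 °C for at least 48 hr. Viability was read as ATP luminescence.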
HT1080 IDH1KD tx – qHTS for induction of synthetic lethality in tumor cells producing 2HG: qHTS for the HT-1080-IDH1KD cell line; AID 686971, 2013; 360,000 tested, 2% active; Potency, µM (highest dose often 46.1 µM), inactives show at the top dose activity, negative = toxicity, actives largely listed as cytotoxic; HT-1080 IDH1 knockdown viability, ATP luminescence, 48 h;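 also: potency is read from the fitted curve at half-maximal effect; 0% = DMSO wells and -100% = cell-free medium wells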
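IDH1KD HT-1080 cells, 750/well, RPMI + 5% FBS; compound pinned after 2 h settling; 48 h, 37 °C; CellTiter-Glo luminescence; % activity normalised to DMSO and no-cell wells; curves fitted, classed by r2 and efficacy.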
IL1B secr inh – qHTS for Inhibitors of Inflammasome Signaling: IL-1-beta AlphaLISA Primary Screen; AID 743279, 2014; THP-1 LPS/ATP IL-1B secretion, AlphaLISA, 16 h; stronger effect = lower value; 360,000 tested, 4.7% active; activity change, % at 57.5 µM; in the data active = activity change below about -50%; inconclusive = mostly about -30% to -49%
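Secreted IL-1B measured by AlphaLISA bead assay after 16 h compound exposure of THP-1 cells; compounds (final up to 57.5 uM) added 1 h before LPS (250 ng/mL) and ATP (1.25 mM) stimulation; lower signal means less secretion.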
* marks the source's active call; other numbers are inactive results; [ ] = another dose, or the depositor's remark. Unless noted, calls follow the shape of the dose curve; as a rule, active = well fitted curve in the direction sought with a large enough effect; inconclusive = small, poorly fitted or top-dose-only effect, or another doubt; inactive = no such curve, though single readings can be large; an effect the other way counts as inactive or inconclusive. Unless noted, % is scaled to controls: 0 for no effect and ±100 for the full control effect.

Results for CCOC(=O)[C@@]12C[C@@H]1/C(=N/O)c1ccccc1O2 ?
DT40 TDP1 no CPT: -14%; TDP1 cell CPT: 2%

Results for COc1ccc2c(c1)NC(c1ccc(Cl)cc1)=NC(c1cccs1)=N2 ?
DT40 TDP1 no CPT: -76%; TDP1 cell CPT: 29µM*

Results for CCOC(=O)c1c(C)oc2nc(C)nc(Nc3cccc(OC)c3)c12 ?
DT40 TDP1 no CPT: -25%; TDP1 cell CPT: -27%

Results for CO[C@H]1[C@H](NC(=O)c2ccsc2)c2ccccc2C12CCN(Cc1cccn1-c1ccccn1)CC2 ?
DT40 TDP1 no CPT: -26%; TDP1 cell CPT: 10%[9.04 µM]

Results for CCOCc1cc(CN2CCN(c3ccccc3OC)CC2)c(O)c2ncccc12 ?
DT40 TDP1 no CPT: 5.2µM*; TDP1 cell CPT: 5.2µM*

What do the screens show for `CC1(C)CC(NC(=O)COc2ccc3ccc(=O)oc3c2)CC(C)(C)N1`?
HT1080NT lethal: -2%; DT40 TDP1 no CPT: 24%; ELG1 DNA repair: 19%; TDP1 cell CPT: -5%; HT1080 IDH1KD tx: 10%; IL1B secr inh: -26

What do the screens show for `O=C(CN1C(=O)NC2(CCCC2)C1=O)OCc1c(F)cccc1Cl`?
HT1080NT lethal: -3%; DT40 TDP1 no CPT: -17%; ELG1 DNA repair: inconclusive; TDP1 cell CPT: -11%; HT1080 IDH1KD tx: 14%; IL1B secr inh: -1

How did Cc1ccc(CN2CCN(C(=O)c3cccc4ccccc34)CC2)cc1 do in these assays?
HT1080NT lethal: -1%; DT40 TDP1 no CPT: 23µM*; ELG1 DNA repair: inconclusive; TDP1 cell CPT: inconclusive; HT1080 IDH1KD tx: -8%; IL1B secr inh: inconclusive

What do the screens show for `O=[N+]([O-])c1cc(Cl)cc(/C=N/Nc2nc3ccccc3s2)c1O`?
HT1080NT lethal: 21µM*; DT40 TDP1 no CPT: 0.92µM*; ELG1 DNA repair: 3%; TDP1 cell CPT: 0.33µM*; HT1080 IDH1KD tx: 18µM*; IL1B secr inh: 33

What do the screens show for `O=C(NCCCN1CCOCC1)c1ccc(Sc2ccccc2Cl)c([N+](=O)[O-])c1`?
HT1080NT lethal: 2%; DT40 TDP1 no CPT: inconclusive; ELG1 DNA repair: inconclusive; TDP1 cell CPT: inconclusive; HT1080 IDH1KD tx: -9%; IL1B secr inh: -52*

Results for CCCc1cc(=O)oc2c(C)c(OCC(=O)Nc3ccc(CN4CCOCC4)cc3)ccc12 ?
HT1080NT lethal: -4%; DT40 TDP1 no CPT: inconclusive; ELG1 DNA repair: -19%; TDP1 cell CPT: 15µM*; HT1080 IDH1KD tx: 0%; IL1B secr inh: 4
